# Screen size: about 2,100 compounds; about 770 (37%) were called active.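 Rule for the calls: active = by-eye trace score of 1 for enhancers or -1 for inhibitors, so actives lie on both sides (some results past the limit were not filed as active); inactive = score 0, or 3 fluorescent, or 4 baseline rise.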 The list shows a part of the results.
# Molecular target: G protein-activated inward rectifier potassium channel 2 (Homo sapiens) + G protein-activated inward rectifier potassium channel 1 (Homo sapiens) (UniProt P48051+P48549)
# Sequence (P48051 whole entry, looked up): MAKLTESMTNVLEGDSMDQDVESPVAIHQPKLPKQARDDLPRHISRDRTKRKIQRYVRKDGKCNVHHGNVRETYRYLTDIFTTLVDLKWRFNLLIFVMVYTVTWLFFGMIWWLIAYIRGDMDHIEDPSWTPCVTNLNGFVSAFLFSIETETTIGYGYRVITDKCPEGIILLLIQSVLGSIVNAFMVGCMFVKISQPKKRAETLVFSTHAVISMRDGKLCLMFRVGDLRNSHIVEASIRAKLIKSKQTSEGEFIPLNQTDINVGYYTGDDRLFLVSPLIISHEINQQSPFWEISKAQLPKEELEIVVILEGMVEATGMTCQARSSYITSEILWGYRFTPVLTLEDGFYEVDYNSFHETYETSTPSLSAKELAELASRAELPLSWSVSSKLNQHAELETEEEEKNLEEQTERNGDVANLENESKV
# Sequence (P48549 whole entry, looked up): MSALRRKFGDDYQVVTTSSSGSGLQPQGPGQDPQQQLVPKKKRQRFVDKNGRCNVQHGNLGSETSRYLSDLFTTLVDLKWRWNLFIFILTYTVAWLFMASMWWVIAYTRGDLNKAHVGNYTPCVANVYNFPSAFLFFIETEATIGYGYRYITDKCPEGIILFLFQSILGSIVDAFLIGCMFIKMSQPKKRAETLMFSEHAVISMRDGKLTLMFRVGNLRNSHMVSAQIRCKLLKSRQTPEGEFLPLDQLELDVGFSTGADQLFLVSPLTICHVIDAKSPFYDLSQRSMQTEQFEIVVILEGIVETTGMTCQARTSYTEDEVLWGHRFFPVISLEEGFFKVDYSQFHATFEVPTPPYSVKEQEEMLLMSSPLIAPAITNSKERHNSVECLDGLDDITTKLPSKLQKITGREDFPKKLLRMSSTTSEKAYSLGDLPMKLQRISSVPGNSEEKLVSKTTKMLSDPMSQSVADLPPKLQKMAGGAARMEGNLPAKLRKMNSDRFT
# Experiment: GIRK1/2 thallium flux modulators, retest, confirmation, cell-based, HEK293 rmGlu8/hGIRK1/2, FluoZin-2 (AID 623911)
# Settings: HEK293 rmGlu8/hGIRK1/2, thallium flux FluoZin-2; actives lie on both sides; glutamate co-added at its EC20 level
row,Compound,manual score
1,Cc1nc(/N=C(\N)NC(=O)c2ccccc2)nc2ccccc12,0 (inactive)
2,CCNC(=S)Nc1nc2c(cc1C(=O)OCC)CCCC2,1 (active)
3,CCOc1cc(/C=N/NC(=O)CNc2cccc(C)c2)ccc1OC(=O)c1ccccc1,0 (inactive)
4,CCOC(=O)C1CCN(C(=O)N(C)C)CC1,0 (inactive)
5,Cc1ccc(C(C(=O)NC2CCCC2)N2CCCC(C)C2)cc1 (configuration not stated),-1 (active)
6,COc1cccc(C(=O)NC(=S)Nc2ccc3c4c(cccc24)CC3)c1,0 (inactive)
7,O=C(CSc1ccccc1)N(c1ccc(Br)cc1)c1nccs1,0 (inactive)
8,Cc1ccc2nc(NCc3ccccc3)[nH]c2c1,-1 (active)
9,O=C(NC(=S)N1CCCc2ccccc21)c1ccc(Cl)cc1,1 (active)
10,COc1ccc(NC(=O)CSc2nc3ccccc3c(=O)n2CCCN2CCCCC2)c(OC)c1,-1 (active)
11,NC(=O)Nc1cccc2ccccc12,0 (inactive)
12,COc1ccc(-c2onc(C)c2-c2ccc(C(=O)OC(C)C)o2)c(O)c1,0 (inactive)
13,O=C(Nc1ccc2[nH]c(=S)sc2c1)c1ccccc1,1 (active)
14,Cc1ccc(C(=O)NNC(=S)NC(=O)c2ccc(Cl)cc2Cl)cc1,0.5 (inactive)
15,CCS(=O)(=O)Nc1ccc(-c2nnc(SCC(=O)c3ccc(NC(C)=O)c(OC)c3)o2)cc1,0 (inactive)
16,CCCCNC(=S)N=Nc1c(O)n(Cc2ccccc2)c2ccccc12,0 (inactive)
17,CC(=O)Nc1ccc(Oc2ncccn2)cc1,0 (inactive)
18,Clc1cccc(CSc2nnc(-c3ccccn3)n2Cc2ccco2)c1,0 (inactive)
19,CCNC(=S)Nc1scc(-c2ccccc2)c1C(=O)OCC,1 (active)
20,O=C(N/C(=N\O)c1ccccc1)Nc1ccc(Cl)cc1,0 (inactive)
21,C=C(C)CNC(=S)N/N=C(\C)c1ccc(Cl)s1,1 (active)
22,O=S(=O)(Nc1ccc2nc(C(F)(F)F)[nH]c2c1)c1ccccc1,1 (active)

row,Compound,manual score
1,COc1ccc(-c2c(S(=O)(=O)c3ccccc3)cnn2-c2ccccc2)cc1,-1 (active)
2,CC(NC(=O)c1ccccc1NC(=O)CSc1nnnn1C)c1ccccc1 (configuration not stated),0 (inactive)
3,Cc1ccc(OCC(O)Cn2c(=N)n(Cc3ccccc3)c3ccccc32)cc1 (configuration not stated),-1 (active)
4,O=C(NC(=S)Nc1nc2c(ccc3ccccc32)s1)c1cccs1,0.5 (inactive)
5,CCCCn1c(=O)nc2n(-c3ccccc3)c3ccccc3cc-2c1=O,0 (inactive)
6,COc1ccc2occ(C(=O)c3ccc(N=C(C)N(C)C)cc3)c2c1,-1 (active)
7,CCn1c(SCC(N)=O)nc2c(c1=O)C1(CCCC1)Cc1ccccc1-2,0 (inactive)
8,CC1(C)Cc2c(sc3[nH]c(=S)n(Cc4ccccc4)c(=O)c23)CO1,1 (active)
9,CC(=O)Oc1ccc2c(c1)Oc1cc(OC(C)=O)ccc1C21OC(=O)c2ccccc21,3 (inactive)
10,O=C1c2ccccc2NC(c2ccc(-c3cccc(Cl)c3)o2)N1O (configuration not stated),0.5 (inactive)
11,Cc1cc(C(=O)OCC(=O)Nc2ccc(F)cc2)c(C)o1,0 (inactive)
12,O=S(=O)(Nc1nc(-c2sccc2Cl)cs1)c1cc(Cl)ccc1Cl,0 (inactive)
13,O=C(N/N=C1/C(=O)c2cccc3cccc1c23)c1ccc(Cl)cc1,1 (active)
14,O=c1c2ccc(Cl)cc2[nH]c(=S)n1CCC1=CCCCC1,0 (inactive)
15,CCn1cc(C(=O)N2CC=C(c3ccccc3)CC2)c(=O)c2ccc(C)nc21,0 (inactive)
16,O=C(Nc1cccc(S(=O)(=O)c2cccc(NC(=O)C3CC3)c2)c1)C1CC1,0 (inactive)
17,Cc1cccc(C(=O)NC(=S)NNC(=O)c2ccc(Cl)cc2)c1,1 (active)
18,COc1ccc(NC(=O)NC(C)c2ccncc2)cc1OC (configuration not stated),0 (inactive)
19,CCCSc1nc2sc3c(c2c(=O)[nH]1)CCN(Cc1ccccc1)C3,3 (inactive)
20,Cc1ccc(-n2ncc3c(SCc4ccccc4)ncnc32)cc1,1 (active)
21,CCOCc1c(C(=O)OCC(=O)Nc2ccc(C)c(S(=O)(=O)N(C)C)c2)oc2ccccc12,1 (active)
22,O=C(NCCSc1c[nH]c2ccccc12)c1ccco1,0 (inactive)

row,Compound,manual score
1,O=C(CSc1nc2ccccc2n1CCc1ccccc1)N1CCOCC1,0 (inactive)
2,CCN(CC)S(=O)(=O)c1cccc(S(=O)(=O)c2cccc(S(=O)(=O)N(CC)CC)c2)c1,-1 (active)
3,CC1Cc2nc(SCC(=O)Nc3nc4ccccc4s3)n(C)c(=O)c2S1 (configuration not stated),-0.5 (inactive)
4,CS(=O)(=O)Nc1ccc(C2=NN(C(=O)C3CCCCC3)C(c3cccs3)C2)cc1 (configuration not stated),-0.5 (inactive)
5,COc1ccc(Cn2nnnc2C(c2ccc(F)cc2)N2CCN(C3CCCC3)CC2)cc1 (configuration not stated),-1 (active)
6,CCc1cc(C(=O)NNC(=S)Nc2ccccc2C)cs1,0 (inactive)
7,CCCCOC(=O)c1ccc(NC(=S)NC(=O)c2c(Br)c(C)nn2C)cc1,0 (inactive)
8,CCOc1ccc(N2C(=O)c3ccccc3C2O)cc1 (configuration not stated),0 (inactive)
9,Cc1ccc(C(=O)CC(=O)COc2ccc(Cl)cc2)cc1,0 (inactive)
10,CCCCN(C)C1=CC2=CC(=C(C#N)C#N)CCC2CC1 (configuration not stated),3 (inactive)
11,CCOC(=O)C(CCCCOc1cccc(CC)c1)C(=O)OCC,0 (inactive)
12,COc1ccccc1N1CCN(C(=O)CCn2c(=O)[nH]c3ccsc3c2=O)CC1,0 (inactive)
13,CCSc1nnc(NC(=O)CC)s1,0 (inactive)
14,CCN(CC)c1ccc(C(=O)NC(=S)N2CCN(Cc3ccc4c(c3)OCO4)CC2)cc1,0 (inactive)
15,CCN(CC)C(=O)CSc1ncnc2sc(-c3ccccc3)cc12,0 (inactive)
16,CCC1CCCCN1CCCn1c(=S)[nH]c2ccccc2c1=O (configuration not stated),0 (inactive)
17,COc1cccc(NC(=O)Cn2cc(C#N)c3ccccc32)c1,1 (active)
18,CC(C)Oc1cccc(C(=O)NC(=S)Nc2ccccc2)c1,0 (inactive)
19,CC1(C)Cc2c(ccc3ccccc23)-c2nnc(-c3cccnc3)n21,0 (inactive)
20,CC1CCCN(Cc2cccc(Oc3ccccc3)c2)C1 (configuration not stated),0.5 (inactive)
21,Cc1cc(C)n(-c2nnc(C)n2/N=C/c2ccccc2OCc2ccccc2Cl)n1,-1 (active)
22,O=C(c1ccc(Br)o1)N1CCN(c2ccc3nnc(-c4ccc(F)cc4)n3n2)CC1,0 (inactive)

row,Compound,manual score
1,O=C(Nc1ccccc1C(=O)N/N=C/c1ccco1)c1ccccc1,0.5 (inactive)
2,CCCOc1cccc(OCCSc2nc(C)cc(=O)[nH]2)c1,0 (inactive)
3,CC(Oc1ccc(Cl)cc1Cl)C(=O)NC(=S)N1CCc2ccccc21 (configuration not stated),1 (active)
4,c1ccc(Cc2nnc(-c3ccccc3)o2)cc1,0 (inactive)
5,Cc1cccc(/C=c2\s/c(=C\C(=O)C(C)(C)C)[nH]c2=O)c1,0 (inactive)
6,Cc1ccc(N2CC(C(=O)N/N=C/c3sccc3C)CC2=O)cc1 (configuration not stated),0.5 (inactive)
7,CN(C1CCCCC1)S(=O)(=O)c1ccc(NC(=S)NC(=O)c2cccs2)cc1,0 (inactive)
8,CCCn1c(C)cc(/C=C(\C#N)C(=O)OCC(=O)Nc2cccc(OC)c2)c1C,1 (active)
9,C=CCNC(=O)NC(=S)c1ccccc1,0 (inactive)
10,Cc1ccc(/C=N/NC(=S)N2CCOCC2)cc1,1 (active)
11,CCOc1ccccc1OCCCCCc1c(C)n[nH]c1C,0 (inactive)
12,Cc1csc(NC(=O)C(Cc2ccccc2)n2cccc2)n1 (configuration not stated),0 (inactive)
13,CCOC(=O)c1c(C)[nH]c2c1cc(O)c1ccccc12,0 (inactive)
14,C=CCN(CC=C)C(=S)NC(=O)c1ccc([N+](=O)[O-])cc1,1 (active)
15,O=C(NNC(=O)c1cccs1)Nc1cccc(Cl)c1,1 (active)
16,CCOc1cc(C)nc(N2CCN(C3CCCCC3)CC2)n1,-1 (active)
17,COc1ccc(Nc2nnc(Cc3ccccc3)c(=O)[nH]2)c(OC)c1,1 (active)
18,CCN(CC)CCCN1C(=O)c2oc3ccccc3c(=O)c2C1c1cccs1 (configuration not stated),1 (active)
19,Fc1cccc2sc(Nc3nc4ccccc4s3)nc12,0 (inactive)
20,CSCSC1=C(C#N)C(c2ccc(Cl)cc2)C(C(C)=O)=C(C)N1 (configuration not stated),0 (inactive)
21,CCOC(=O)C1=C(C)NC2=C(C(=O)CC(c3ccc(OC)c(OC)c3)C2)C1c1ccc(C)o1 (configuration not stated),0 (inactive)
22,CCCCN(CCCC)c1nc2ccccc2nc1C(C#N)C(=O)NCCCOC (configuration not stated),3 (inactive)

row,Compound,manual score
1,COc1cccc(/C=N/n2c(=S)n(C)c3ccccc32)c1OC,0 (inactive)
2,CCCC(=O)NC(c1cccs1)c1cc([N+](=O)[O-])c2cccnc2c1O (configuration not stated),0 (inactive)
3,COc1cc(NC(=O)C(=O)NNC(=O)C2CCCCC2)c(OC)cc1Cl,1 (active)
4,CCN(CC)S(=O)(=O)c1cccc(-c2n[nH]c(=S)n2/N=C/c2ccc(C(=O)OC)cc2)c1,0 (inactive)
5,O=C(CCn1c(=O)oc2ccccc21)N1CCN(c2ccccc2Cl)CC1,-1 (active)
6,CCn1c(O)c(N=NC2=NC(=O)CS2)c2cc(C)ccc21,0 (inactive)
7,CCOC(=O)C(CC)n1cnc2c(nnn2-c2ccc(OC)cc2)c1=O (configuration not stated),0 (inactive)
8,S=c1nn[nH]n1C12CC3CC(CC(C3)C1)C2,1 (active)
9,O=C(Nc1nc(-c2ccccn2)cs1)c1ccc(Br)s1,0 (inactive)
10,CCNC(=S)NNC(=O)c1cccn(Cc2ccc(Cl)cc2)c1=O,0 (inactive)
11,CCOC(=O)c1ccccc1NC(=O)CSc1nnc(COc2ccccc2C)n1C,-1 (active)
12,CC1CSc2ccccc2NC1=S (configuration not stated),0 (inactive)
13,Nc1c(C(O)(C(F)(F)F)C(F)(F)F)ccc2ccccc12,0 (inactive)
14,CCN(C#N)c1nc(NC(C)C)nc(NC(C)C)n1,0 (inactive)
15,O=C(NC(=S)NNC(=O)c1cccs1)c1ccc(Br)o1,1 (active)
16,CCCc1cc(=O)n2[nH]c(-c3ccc(Br)cc3)cc2n1,0 (inactive)
17,S=c1[nH]nc(-c2ccco2)n1/N=C/c1ccc(Br)s1,0 (inactive)
18,CN1CCN(S(=O)(=O)c2cccc(S(=O)(=O)c3cccc(S(=O)(=O)N4CCN(C)CC4)c3)c2)CC1,0 (inactive)
19,CC1CCN(c2ccccc2NC(=S)NC(=O)c2cccs2)CC1,0 (inactive)
